Experimental data taken from PubChem BioAssay (Tox21).
Inconclusive results are not listed. Entries that show only a call come without a potency. Unmarked numbers belong to inactive results. Active and inactive are the calls of the source. Unless noted, calls come from the whole dose curve; as a rule, active = well fitted curve in the direction sought with a large enough effect in the repeat runs; inconclusive = weak or mixed curves; inactive = no such curve, though single readings can be large; an effect the other way counts as inactive or inconclusive.

Assays:
[1] = qHTS assay to identify small molecule antagonists of the vitamin D receptor (VDR) signaling pathway - cell viability counter screen (AID 743225); note: nearly all actives have a fitted effect of over 50% in size
Summary of the method: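 Cytotoxicity counter screen read by CellTiter-Glo luminescence (30 min, room temperature) in the same wells as the VDR-bla antagonist readout. HEK 293T VDR-UAS-bla cells had 16 h at 37C with compound and 3 nM (final) 1-alpha,25-dihydroxyvitamin D3, then 2 h with FRET substrate.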

[2] = qHTS assay to identify small molecule agonists of the NFkB signaling pathway - cell viability counter screen (AID 1159515; calls by dose curve; note: nearly all actives have a fitted effect of over 55% in size)
Summary of the method: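 Viability in NFkB-bla ME-180 cells was measured by CellTiter-Glo luminescence, 30 min room temperature, in wells already treated 5 hr with compounds and read for reporter FRET.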

[3] = qHTS assay to identify small molecule agonists of the endoplasmic reticulum stress response signaling pathway (AID 1159516; active = well fitted activation curve with a large enough effect in the signal ratio in the repeat runs, not every such curve was filed as active; the % refers to the signal ratio)
Summary of the method: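 ER stress element reporter (bla) in HeLa. 1,500 cells/well, overnight attachment; 5 hr compound; 2 hr RT substrate; dual-emission fluorescence.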

[4] = qHTS assay to identify small molecule antagonists of the retinoid-related orphan receptor gamma (ROR-gamma) signaling pathway - cell viability counter screen (AID 1159520); note: nearly all actives have a fitted effect of over 50% in size
Summary of the method: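 Tet-on ROR gamma CHO cells (1,000/well) were plated 4 hr, given compounds in DMSO for 2 hr at 37 C, then induced with 1 uM final doxycycline for 16 hr. Viability was read as ATP by CellTiter-Glo luminescence after 30 min.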

[5] = target: Nuclear receptor ROR-gamma (Homo sapiens) (UniProt P51449); assay: qHTS assay to identify small molecule antagonists of the retinoid-related orphan receptor gamma (ROR-gamma) signaling pathway (AID 1159521; note: top concentration of the series differs between compounds; nearly all actives have a fitted effect of over 50% in size)
Summary of the method: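 Antagonist read-out: drop in luminescence (ONE-Glo) from an RORE-LUC reporter in CHO cells with doxycycline-inducible ROR-gamma; 2 hr compound pretreatment, 1 uM doxycycline, 16 hr incubation at 37 C.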

[6] = qHTS assay to identify small molecule agonists of the AP-1 signaling pathway - cell viability counter screen (AID 1159525; calls by dose curve; note: nearly all actives have a fitted effect of over 55% in size)
Summary of the method: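 ME-180 AP-1-bla, 2500 cells/well, Opti-MEM + 0.5% dialyzed FBS; overnight 37 °C; cpd 15-pt titration, 5 h 37 °C; CellTiter-Glo 30 min RT; luminescence read; normalised to TOAB and DMSO controls.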

[7] = qHTS assay to identify small molecule agonists of the AP-1 signaling pathway (AID 1159526; calls by dose curve)
[8] = target: Retinoic acid receptor RXR-alpha (Homo sapiens) (UniProt P19793); assay: qHTS assay to identify small molecule agonists of the RXR signaling pathway (AID 1159527; calls by dose curve; note: nearly all actives have a fitted effect of over 35% in size)
Summary of the method: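 Agonist-mode beta-lactamase reporter assay: HEK 293T RXR-alpha-UAS-bla cells treated 16 hr at 37 C with compounds, 9-cis retinoic acid as positive control. LiveBLAzer FRET substrate, 405 nm excitation, 460/530 nm emission.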

[9] = qHTS assay to identify small molecule agonists of the RXR signaling pathway - cell viability counter screen (AID 1159529); note: nearly all actives have a fitted effect of over 50% in size
Summary of the method: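 CellTiter-Glo luminescence gave viability in the wells also read for beta-lactamase. Cells (RXR-alpha-UAS-bla HEK 293T, 2% charcoal-stripped FBS medium) had 5 hr plating, then 16 hr compound exposure at 37 C; tetraoctyl ammonium bromide served as positive control.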

[10] = qHTS assay to identify small molecule antagonists of the retinoid acid receptor (RAR) signaling pathway - cell viability counter screen (AID 1159551); note: nearly all actives have a fitted effect of over 35% in size
Summary of the method: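 Following overnight attachment, C3RL4 reporter cells received DMSO-dissolved compounds and then retinol (1 uM final). Six hours later at 37 C, ATP content was measured by CellTiter-Glo luminescence.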

[11] = qHTS assay to identify small molecule antagonists of the retinoic acid receptor (RAR) signaling pathway (AID 1159552; note: nearly all actives have a fitted effect of over 50% in size)
Summary of the method: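 Luminescent RARE reporter read-out in C3RL4 cells: 6 hr co-treatment at 37 C of test compounds with retinol at 1 uM final. Cells plated overnight beforehand; luciferase reagent incubated 30 min at room temperature before reading.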

[12] = qHTS assay to identify small molecule antagonists of the estrogen related receptor (ERR) signaling pathway from Tox21 library - cell viability counter screen (AID 1224834); note: nearly all actives have a fitted effect of over 30% in size
Summary of the method: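 Viability readout (CellTiter-Fluor fluorescence, 30 min at 37 C) multiplexed with the ERR assay; cells treated 17.5 h at 37 C with compounds delivered in DMSO.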

[13] = qHTS assay to identify small molecule agonists of the retinoic acid receptor (RAR) signaling pathway (AID 1159553); settings: C3RL4 RARE luciferase reporter, agonist, 6 h; activation: at 73.3 µM (top of the series) unless noted; note: potency is the fitted concentration of half-maximal effect
Summary of the method: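 Cell line C3RL4, RARE luciferase reporter. Treatment: compounds in DMSO, 6 hr, 37 C, 5% CO2, after overnight plating. Detection: luminescence, 30 min RT after reagent.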

Chain of Retinoic acid receptor RXR-alpha (Homo sapiens) (P19793 whole entry, looked up): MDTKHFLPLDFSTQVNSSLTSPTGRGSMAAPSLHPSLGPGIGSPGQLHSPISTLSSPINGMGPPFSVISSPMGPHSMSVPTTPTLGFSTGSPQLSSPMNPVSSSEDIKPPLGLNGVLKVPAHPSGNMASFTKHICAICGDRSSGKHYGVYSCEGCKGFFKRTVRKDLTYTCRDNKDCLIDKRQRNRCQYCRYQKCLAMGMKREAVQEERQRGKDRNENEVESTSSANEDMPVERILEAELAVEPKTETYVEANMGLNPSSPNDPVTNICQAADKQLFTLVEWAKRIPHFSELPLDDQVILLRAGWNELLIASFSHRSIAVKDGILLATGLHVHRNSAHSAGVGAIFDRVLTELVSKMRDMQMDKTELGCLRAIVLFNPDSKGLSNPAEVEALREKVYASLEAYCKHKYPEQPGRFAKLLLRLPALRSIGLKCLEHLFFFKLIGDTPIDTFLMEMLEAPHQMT

Row | SMILES | Potency [1] | Potency [2] | Potency [3] | Potency [4] | Potency [5] | Potency [6] | Potency [7] | Potency [8] | Potency [9] | Potency [10] | Potency [11] | Potency [12] | Potency [13]
1 | Clc1ccnc(Cl)n1 | inactive | inactive | inactive | inactive | inactive | inactive | inactive | inactive | inactive | inactive | inactive | inactive | –
2 | CCC(CC)(CC(=O)Nc1cccc(/C=C/c2nc(C3CCC3)cs2)c1)C(=O)O | inactive | inactive | inactive | inactive | inactive | inactive | inactive | – | inactive | inactive | inactive | inactive | –
3 | OC1CCCc2ccccc21 (configuration not stated) | inactive | inactive | inactive | inactive | inactive | inactive | inactive | inactive | inactive | inactive | – | inactive | –
4 | CC(C)NC[C@@H](O)COc1ccc(CC(N)=O)cc1 | inactive | inactive | inactive | inactive | inactive | inactive | inactive | – | inactive | inactive | – | inactive | inactive
5 | CCO[Si](OCC)(OCC)OCC | inactive | inactive | inactive | inactive | inactive | inactive | inactive | – | inactive | inactive | – | inactive | inactive
6 | COc1cc(/C=C/c2ccccc2)oc(=O)c1 | inactive | inactive | inactive | inactive | inactive | inactive | inactive | – | inactive | inactive | inactive | – | 564 nM (active)
7 | Cc1cccc(C)c1NC(=O)c1ccc(N)cc1 | inactive | inactive | inactive | inactive | inactive | inactive | inactive | inactive | inactive | inactive | – | inactive | –
8 | NC(=O)c1cccc([N+](=O)[O-])c1 | inactive | inactive | inactive | inactive | inactive | inactive | inactive | inactive | inactive | inactive | inactive | inactive | –
9 | CC(=O)Oc1cc2c(s1)CCN(C(C(=O)C1CC1)c1ccccc1F)C2 (configuration not stated) | – | inactive | inactive | inactive | inactive | inactive | inactive | – | inactive | inactive | – | inactive | inactive
10 | CN(C)CCN1CCN(c2cccc(Cl)c2)C1=O | inactive | inactive | inactive | inactive | inactive | inactive | inactive | inactive | inactive | inactive | – | inactive | –
11 | C=CC(C)(CCC=C(C)C)OC=O (configuration not stated) | inactive | inactive | inactive | inactive | inactive | inactive | inactive | inactive | inactive | inactive | – | inactive | –
